Assay outcomes (PubChem BioAssay)
H9c2 protect – cardioprotection against H2O2-induced cell death, primary screen, uHTS, H9c2 cells, ATPLite luminescence; H9c2 cardiomyocytes, H2O2 injury protection, 2 h; protection from H2O2 cell death, % at 20 µM; 0.63% of 360,000 active;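 active = compounds giving at least 50% protection of heart cells from peroxide-induced death in the single-dose screen, raw or plate-pattern-corrected value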
GalR3 antag – GalR3 antagonists in HEK293 cells, primary screen, cell-based, fluorescence readout. Galanin receptor type 3 (Homo sapiens), O60755. HEK293 GalR3-CNG cAMP membrane potential fluorescence; galR3 body fused to GalR1 C-terminus. inhibition, % at 3 µM. 0.44% of 360,000 active;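 active = inhibition above the screen-wide average plus 3 SD, cut at about 13% in these data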;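 note: forskolin and galanin both at EC90 stimulate the cells; cAMP rise reported by CNG channel membrane potential dye signal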
Target sequence (O60755 1-299 limits assumed): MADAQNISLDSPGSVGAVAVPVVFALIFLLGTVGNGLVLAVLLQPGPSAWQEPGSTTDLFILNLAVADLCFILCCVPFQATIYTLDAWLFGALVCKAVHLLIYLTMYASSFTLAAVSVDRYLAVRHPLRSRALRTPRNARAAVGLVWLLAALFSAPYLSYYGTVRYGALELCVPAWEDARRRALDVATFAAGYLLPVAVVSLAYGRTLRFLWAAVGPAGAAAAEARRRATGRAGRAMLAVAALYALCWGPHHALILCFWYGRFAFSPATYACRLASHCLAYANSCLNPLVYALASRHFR
GAA850 FXN act – FXN promoter activators, primary screen, cell-based, luciferase luminescence, HEK293 lucGAA850 | HEK293 lucGAA850 FXN promoter luciferase reporter, 24 h; percent of 10 µM SAHA response | activation, % at 6 µM | 0.56% of 360,000 active | AID 540364, 2011;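 active = activation above the average of all compounds screened plus 3 SD, cutoff fixed separately per campaign, cut at about 7.5% in these data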
Gli-Sufu block – Gli-Sufu pathway antagonists, primary screen, luciferase luminescence, Sufu-KO-LIGHT cells, uHTS; Sufu-KO-LIGHT fibroblasts, Gli luciferase reporter luminescence; 0.74% of 340,000 active; inhibition, % at 5 µM;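 active = inhibition above about 55%, limit read from the data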
SMARCA2 activ – SMARCA2 (BRM) function activators, primary screen, cell-based, luminescence, high throughput. AID 652017, 2013. MG213 cells, MMTV-luciferase reporter, dexamethasone, overnight. activation, % at 9.1 µM. 1% of 370,000 active; in the data active = activation above about 7.8%
NR2F2 inh – NR2F2 transcriptional activity inhibitors, primary screen, cell-based, luciferase reporter, HEK293T, luminescence | COUP transcription factor 2 (Homo sapiens), P24468 | HEK293T NGFI-A luciferase reporter | inhibition, % at 8.6 µM | 0.7% of 370,000 active | AID 686940, 2013;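 active = inhibition above a per-plate cutoff, mean inhibition of test wells between control levels plus 3 SD, cut at about 38% in these data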;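 note: cells cotransfected with COUP-TFII expression vector driving the NGFI-A reporter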
GalR3 antag conf – GalR3 antagonist hit confirmation, cell-based, fluorescence, triplicate. shares compounds with GalR3 antag. HEK293 GalR3 CNG cAMP biosensor, membrane potential fluorescence; galR3 fused to GalR1 carboxy tail; challenged with forskolin and galanin at EC90. inhibition, % at 3 µM. 59% of 1,600 active. AID 652245, 2013;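 active = inhibition above the primary screen's cutoff, the mean inhibition of all screened compounds plus 3 SD, cut at about 13% in these data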
CNG parental – nonspecific cAMP agonists in parental HEK-CNG cells, counter-screen for GalR3 antagonist project, cell-based, fluorescence, high throughput; HEK293-CNG parental cells, cAMP membrane potential fluorescence; normalised: DMSO wells 0%, forskolin wells 100%; 10% of 1,600 active; shares compounds with GalR3 antag; activation, % at 3 µM; in the data active = activation above about 1.3%
Each line names hits and unclear results; the compound was inactive in the other large screens (follow-up assays come after a bar, where shown). In the library only some 3.4% were active in any assay of this set; here they are far more common.

O=C(CSc1ccc2ccccc2n1)c1ccccc1	none
COC(=O)c1cc2c(c3c4cc(C)ccc4n(C(=O)c4ccccc4)c13)C(=O)N(Cc1ccccc1)C2	none (no result: H9c2 protect, GAA850 FXN act, Gli-Sufu block)
O=C(Cc1ccc(Nc2nc3ccc(Br)cc3[nH]2)cc1)NCCc1cccs1	GalR3 antag 15 | GalR3 antag conf 27 | CNG parental inactive
Cn1c(=O)n(C)c2cc(NC(=O)CSc3nc4ccccc4c(=O)[nH]3)ccc21	none
COc1ccc(Nc2cc3n(c(=O)n2)CCc2cc(OC)c(OC)cc2-3)c(C)c1	GalR3 antag 40 | GalR3 antag conf 72 | CNG parental inactive
CN(CC(=O)Nc1c(Cl)cccc1Cl)C(=O)CCCN1C(=O)c2ccccc2C1=O	none
CCOc1cc2c(cc1OC)C(NC(=O)c1ccco1)CC2=O (centres undefined)	GalR3 antag 17 | GalR3 antag conf inactive | CNG parental inactive
CC(=NNc1cc(C)c2ccccc2n1)c1ccccn1	none (no result: H9c2 protect, GAA850 FXN act, Gli-Sufu block)
Cc1ccc(NC(=S)N2CCN(Cc3ccc4c(c3)OCO4)CC2)c(C)c1	none
CC(=O)c1c(C)[nH]c(C(=O)OCC(=O)Nc2cc(Cl)ccc2[N+](=O)[O-])c1C	GalR3 antag 93.3 | GalR3 antag conf 49.7 | CNG parental inactive
Cc1ccc(C)c(N2CCN(C(=O)c3ccc4nc(-c5ccco5)c(-c5ccco5)nc4c3)CC2)c1	none
CCCn1c2ccccc2c2cc(C(=O)O)ccc21	none
CCc1ccc2c(c1)C1(NN=C(c3cccc4ccccc34)S1)C(=O)N2 (centres undefined)	GalR3 antag 23.4 (no result: Gli-Sufu block) | GalR3 antag conf inactive | CNG parental inactive
O=C1N(Cc2ccccc2)c2ccccc2C12CCCc1sc(CCc3ccccc3)nc12 (centres undefined)	none (no result: H9c2 protect, GalR3 antag, GAA850 FXN act, Gli-Sufu block)
Cc1[nH]c(=O)c(C#N)cc1-c1csc(-c2ccccc2)n1	none
Cc1ccc(NC(=O)CN(C)C(=O)CCCN2C(=O)c3ccccc3C2=O)cc1	GalR3 antag 14 | GalR3 antag conf inactive | CNG parental inactive
CCOC(=O)C1=C(C)NC2=C(C(=O)CCC2)C1c1ccc(O)c(OCC)c1 (centres undefined)	GalR3 antag 16 | GalR3 antag conf 24 | CNG parental inactive
COc1cc(C(Nc2ccc(S(=O)(=O)NCC3CCCO3)cc2)C(=O)NC(C)(C)C)cc(OC)c1OC (centres undefined)	GalR3 antag 16 | GalR3 antag conf inactive | CNG parental inactive
Cc1ccc(CNC(=O)c2ccc(N3CCC4(CC3)CC(c3cccc(Br)c3)=NO4)c(NC(=O)c3ccccc3)c2)cc1	GalR3 antag 13.8 | GalR3 antag conf 22.9 | CNG parental inactive
FC(F)(F)c1cc(-c2ccccc2)nc(N2CCCCCC2)n1	GalR3 antag 14.7 | GalR3 antag conf inactive | CNG parental inactive
O=C(c1ccc([N+](=O)[O-])s1)N1CCN(c2ccccc2)CC1	GalR3 antag 50 | GalR3 antag conf inactive | CNG parental inactive
CCCOc1nc2ccccc2cc1/C=C/C(=O)O	GalR3 antag 14.2 | GalR3 antag conf inactive | CNG parental inactive
CCOc1ccc(S(=O)(=O)Nc2nc3ccccc3nc2N2CCN(C)CC2)cc1	GalR3 antag 20 | GalR3 antag conf 17 | CNG parental inactive
CCOc1ccc(NC(=S)NC(=O)c2c(Cl)cnn2CC)c([N+](=O)[O-])c1	GalR3 antag 14 | GalR3 antag conf inactive | CNG parental inactive
COc1ccc(CNC(=O)CN(C(=O)CCC(=O)Nc2ccccn2)c2cccc(C)c2)cc1	GalR3 antag 13 | GalR3 antag conf 30 | CNG parental 1.3
COc1ccccc1Nc1nc(-c2sc(N)nc2C)cs1	none
Cc1nnc(SCC(=O)Nc2cccc(S(=O)(=O)N(C)c3ccccc3)c2)s1	GalR3 antag 13 | GalR3 antag conf inactive | CNG parental inactive
CC(=O)c1cc(-c2ccccc2)n(CCC(=O)NC(C)(C)C)c1C	none (no result: GalR3 antag, SMARCA2 activ, NR2F2 inh)
O=C(N/N=C/c1ccccc1OC(=O)c1ccc2c(c1)OCO2)c1cccc(F)c1	none
CCn1c(/C=C/c2c[nH]c3ccccc23)nc2ccccc2c1=O	none
Cc1ccc(CN2CCN(/N=C/c3ccc(C(F)(F)F)cc3)CC2)cc1	GalR3 antag 16.4 | GalR3 antag conf inactive | CNG parental inactive
N/C(=N\NS(=O)(=O)c1ccc(Cl)cc1)c1ccccn1	GalR3 antag 14 | GalR3 antag conf inactive | CNG parental inactive
O=C(CSc1nnnn1-c1cccc2c1CCCC2)NC1CCCC1	none
COc1ccc(/C=C2\Oc3ccccc3C2=O)cc1	none
COc1cc2c(cc1OC)-c1cc(Nc3ccc4c(c3)OCCO4)nc(=O)n1CC2	GalR3 antag 59 | GalR3 antag conf 57 | CNG parental inactive
CN(C)CCCNc1ccc(-c2nn(C)c(=O)c3ccccc23)cc1[N+](=O)[O-]	none
O=C(Nc1ccc(F)cc1)C(c1ccccc1OC(F)(F)F)N1CCN(C(=O)c2ccco2)CC1 (centres undefined)	none (no result: H9c2 protect, GAA850 FXN act, Gli-Sufu block)
CC1C(=O)CC(c2ccc([N+](=O)[O-])cc2)NC1c1ccc([N+](=O)[O-])cc1 (centres undefined)	GalR3 antag 18 | GalR3 antag conf 17 | CNG parental inactive
CN(C1CCCCC1)S(=O)(=O)c1ccc2c(c1)c(=O)c(C(=O)N1CCc3ccccc3C1)cn2C	none
O=C(O)CCc1ccc(-c2cccs2)n1CC(=O)Nc1ccccc1C(F)(F)F	GalR3 antag 15 | GalR3 antag conf inactive | CNG parental inactive
CCN1CCN(CC(=O)N2N=C(c3cccs3)CC2c2ccc(OC)c(OC)c2)C(=O)C1=O (centres undefined)	none
CCOC(=O)[C@]12CCCC=C1N(Cc1ccc(OC)cc1)C(=O)[C@@H]2CC(=O)N1CCN(C(=O)C2CC2)CC1	none (no result: H9c2 protect, GalR3 antag, GAA850 FXN act, Gli-Sufu block)
O=C(OCCOc1ccccc1)c1n[nH]c2ccccc12	none
CCC(C)c1ccc(OCC(=O)Nc2ccc(CN3CCOCC3)cc2)cc1 (centres undefined)	GalR3 antag 18.4 | GalR3 antag conf inactive | CNG parental inactive
COc1cc(/C=N/Nc2nncn2/N=C/c2ccc(O)c(OC)c2)ccc1O	none
